Our source for the outcome and AC50 values is PubChem BioAssay (EPA / NIEHS).

The source made the active and inactive calls. Rule for the calls: active = hit-call score of the fitted dose curve at least 0.9, where 1 is the maximum; inactive = score below 0.9.

Details in all cases: mRNA level, 48 h; actives raise or lower the signal
Read-out in test [1]: Cytochrome P450 4A22 (Homo sapiens) (UniProt Q5TCH4)
Kind of test: LTEA_HepaRG_CYP4A22: Life Technologies and Expression Analysis (LTEA) Assay for Cytochrome P450 4A22 (CYP4A22) using HepaRG (AID 2283495). The gist of the method: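 Gene expression measured by qRT-PCR against three housekeeping genes (ACTB, GAPDH, POLR2A), with gain or loss fitted relative to 0.5% DMSO vehicle. HepaRG cultures received 48 h chemical treatment, top concentration 100 uM, half-log steps, duplicate wells.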

Read-out in test [2]: Cytochrome P450 7A1 (Homo sapiens) (UniProt P22680)
As to the kind of experiment: LTEA_HepaRG_CYP7A1: Life Technologies and Expression Analysis (LTEA) Assay for Cytochrome P450 7A1 (CYP7A1) using HepaRG (AID 2283496). A digest of the protocol:
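HepaRG, 48 h exposure, 8-pt half-log series from 100 uM, 0.5% DMSO vehicle, duplicates. Readout: TaqMan qRT-PCR mRNA vs three housekeeping genes; bidirectional curve fit against DMSO baseline.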

Read-out in test [3]: Glutathione S-Transferase (GSTA2), GSTA2 (gene 2939)
Kind of test: LTEA_HepaRG_GSTA2: Life Technologies and Expression Analysis (LTEA) Assay for Glutathione S-Transferase (GSTA2) using HepaRG (AID 2283497). The gist of the method:
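qRT-PCR readout of GSTA2 transcript, normalized to three housekeeping genes, fitted bidirectionally against 0.5% DMSO baseline. Differentiated HepaRG cells received compound for 48 h at 8 concentrations (top 100 uM, half-log steps).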

Read-out in test [4]: Glutamate-cysteine ligase catalytic (GCLC), GCLC (gene 2729)
Kind of test: LTEA_HepaRG_GCLC: Life Technologies and Expression Analysis (LTEA) Assay for Glutamate-cysteine ligase catalytic (GCLC) using HepaRG (AID 2283498). A digest of the protocol: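 HepaRG, 48 h exposure, 8-pt half-log series from 100 uM, 0.5% DMSO vehicle; TaqMan qRT-PCR for GCLC mRNA, housekeeping-normalized; bidirectional curve fit vs DMSO baseline.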

Read-out in test [5]: Glutamate-cysteine ligase regulatory (GCLM), GCLM (gene 2730)
As to the kind of experiment: LTEA_HepaRG_GCLM: Life Technologies and Expression Analysis (LTEA) Assay for Glutamate-cysteine ligase regulatory (GCLM) using HepaRG (AID 2283500). The gist of the method:
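Endpoint is GCLM transcript level by qRT-PCR, normalized to three housekeeping genes, after 48 h chemical exposure of human HepaRG cells (0.5% DMSO vehicle, top 100 uM, half-log dilutions). Fitting was bidirectional relative to DMSO.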

Read-out in test [6]: Glutathione S-transferase M3 (GSTM3), GSTM3 (gene 2947)
As to the kind of experiment: LTEA_HepaRG_GSTM3: Life Technologies and Expression Analysis (LTEA) Assay for Glutathione S-transferase M3 (GSTM3) using HepaRG (AID 2283501). A digest of the protocol: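 GSTM3 transcript levels came from Fluidigm TaqMan qRT-PCR normalized to three housekeeping genes, fitted in both directions against DMSO. HepaRG cultures received chemicals for 48 h in serum-free induction medium (0.5% DMSO), 8 half-log concentrations up to 100 uM, duplicate.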

Read-out in test [7]: Heat shock 70 kDa protein 1 (HSPA1A), gene 3303
As to the kind of experiment: LTEA_HepaRG_HSPA1A: Life Technologies and Expression Analysis (LTEA) Assay for Heat shock 70 kDa protein 1 (HSPA1A) using HepaRG (AID 2283502). The gist of the method: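 Cells were plated and cultured for 48 h, then switched to serum-free induction medium. Chemicals were added at eight half-log concentrations up to 100 uM for 48 h. RNA was then isolated and HSPA1A measured by qRT-PCR with bidirectional curve fitting against DMSO.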

Read-out in test [8]: 3-Hydroxy-3-Methylglutaryl-CoA Synthase 2 (HMGCS2), HMGCS2 (gene 3158)
Kind of test: LTEA_HepaRG_HMGCS2: Life Technologies and Expression Analysis (LTEA) Assay for 3-Hydroxy-3-Methylglutaryl-CoA Synthase 2 (HMGCS2) using HepaRG (AID 2283504). A digest of the protocol: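 Readout is HMGCS2 transcript by qRT-PCR, housekeeping-normalised (ACTB/GAPDH/POLR2A) and fitted bidirectionally against 0.5% DMSO. Differentiated HepaRG cells received chemicals 48 h, duplicate wells, eight half-log concentrations topping at 100 uM.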

Read-out in the next test: HGF (gene 3082)
As to the kind of experiment: LTEA_HepaRG_HGF: Life Technologies and Expression Analysis (LTEA) Assay for Hepatocyte Growth Facto (HGF) using HepaRG (AID 2283505). The gist of the method:
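HGF transcript was quantified by TaqMan qRT-PCR against three housekeeping genes after 48 h treatment of HepaRG cells. Exposure ran in duplicate over eight half-log steps topping at 100 uM in 0.5% DMSO vehicle.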

Read-out in test [9]: Insulin Like Growth Factor 1 (IGF1), IGF1 (gene 3479)
As to the kind of experiment: LTEA_HepaRG_IGF1: Life Technologies and Expression Analysis (LTEA) Assay for Insulin Like Growth Factor 1 (IGF1) using HepaRG (AID 2283506). The gist of the method: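 Cells are thawed, plated and cultured 48 h, then exposed in duplicate to chemical (highest 100 uM, half-log steps, 0.5% DMSO) for another 48 h. Total RNA is analysed by Fluidigm qRT-PCR for IGF1 expression relative to vehicle.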

Read-out in test [10]: Intercellular Adhesion Molecule 1 (ICAM1), ICAM1 (gene 3383)
Kind of test: LTEA_HepaRG_ICAM1: Life Technologies and Expression Analysis (LTEA) Assay for Intercellular Adhesion Molecule 1 (ICAM1) using HepaRG (AID 2283507). The gist of the method:
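ICAM1 transcript levels measured by qRT-PCR, normalized to three housekeeping genes (ACTB, GAPDH, POLR2A), after 48 h chemical exposure of HepaRG cells. Duplicate eight-point half-log series from 100 uM in 0.5% DMSO; gain or loss fitted against vehicle.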

Read-out in test [11]: Insulin-like growth factor-binding protein 1 (IGFBP1), IGFBP1 (gene 3484)
As to the kind of experiment: LTEA_HepaRG_IGFBP1: Life Technologies and Expression Analysis (LTEA) Assay for Insulin-like growth factor-binding protein 1 (IGFBP1) using HepaRG (AID 2283508). The gist of the method:
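Read-out is qRT-PCR transcript level normalized to three housekeeping genes, fitted in both directions against 0.5% DMSO. Differentiated HepaRG cells received eight half-log concentrations (top 100 uM) in duplicate for 48 h in serum-free induction medium.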

Read-out in test [12]: Interleukin 6 Receptor (IL6R), IL6R (gene 3570)
Kind of test: LTEA_HepaRG_IL6R: Life Technologies and Expression Analysis (LTEA) Assay for Interleukin 6 Receptor (IL6R) using HepaRG (AID 2283510).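 For AC50: differentiated human HepaRG liver cells in serum-free induction medium.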 The gist of the method: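 Cells were thawed, plated and cultured 48 h, then medium was changed to serum-free induction medium. Chemicals were added in duplicate (100 uM top, half-log steps, 0.5% DMSO) for 48 h. Lysates were analyzed by qRT-PCR for IL6R expression.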

Read-out in test [13]: Potassium channel subfamily K member 1 (KCNK1), KCNK1 (gene 3775)
Kind of test: LTEA_HepaRG_KCNK1: Life Technologies and Expression Analysis (LTEA) Assay for Potassium channel subfamily K member 1 (KCNK1) using HepaRG (AID 2283511). A digest of the protocol: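 HepaRG, 48 h exposure, 8-pt half-log series top 100 uM, 0.5% DMSO vehicle, duplicates. Readout: KCNK1 transcript by qRT-PCR (Fluidigm array), housekeeping-normalized; bidirectional curve fit relative to DMSO baseline.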

Read-out in test [14]: Keratin 19 (KRT19), KRT19 (gene 3880)
Kind of test: LTEA_HepaRG_KRT19: Life Technologies and Expression Analysis (LTEA) Assay for Keratin 19 (KRT19) using HepaRG (AID 2283512). A digest of the protocol:
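KRT19 transcript measured by TaqMan qRT-PCR, referenced to three housekeeping genes, after HepaRG cells received test chemicals for 48 h. Eight half-log concentrations, top 100 uM, 0.5% DMSO vehicle; increases and decreases both fitted.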

Read-out in test [15]: JUN Transcription Factor, JUN (gene 3725)
Kind of test: LTEA_HepaRG_JUN: Life Technologies and Expression Analysis (LTEA) Assay for JUN Transcription Factor using HepaRG (AID 2283513). A digest of the protocol: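 Read-out is JUN transcript level by TaqMan qRT-PCR, normalized to ACTB, GAPDH and POLR2A, after 48 h chemical treatment of HepaRG cells. Concentration-response spanned eight half-log points up to 100 uM in 0.5% DMSO.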

Read-out in test [16]: Lipase C (LIPC), LIPC (gene 3990)
As to the kind of experiment: LTEA_HepaRG_LIPC: Life Technologies and Expression Analysis (LTEA) Assay for Lipase C (LIPC) using HepaRG (AID 2283514). The gist of the method:
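HepaRG, 48 h exposure, 8-pt half-log series from 100 uM in 0.5% DMSO, duplicates. Readout: LIPC mRNA by Fluidigm qRT-PCR, housekeeping-normalized (ACTB/GAPDH/POLR2A). Gain or loss fitted bidirectionally against DMSO baseline.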

Read-out in test [17]: Hypoxia-inducible factor 1-alpha (Homo sapiens) (UniProt Q16665)
Kind of test: LTEA_HepaRG_HIF1A: Life Technologies and Expression Analysis (LTEA) Assay for Hypoxia-inducible factor 1 (HIF1A) Trancription factor using HepaRG (AID 2283503). A digest of the protocol:
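HIF1A transcript level read by qRT-PCR (ACTB, GAPDH, POLR2A normalization) after 48 h chemical exposure of HepaRG cultures. Eight half-log concentrations, top 100 uM, 0.5% DMSO vehicle, duplicates; bidirectional curve fit against DMSO baseline.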

Read-out in test [18]: Interleukin 6 (IL6), IL6 (gene 3569)
Kind of test: LTEA_HepaRG_IL6: Life Technologies and Expression Analysis (LTEA) Assay for Interleukin 6 (IL6) using HepaRG (AID 2283509). A digest of the protocol: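 qRT-PCR read-out of IL6 transcript, normalized to three housekeeping genes, after 48 h chemical exposure of HepaRG cells; 8-point half-log series, top 100 uM, 0.5% DMSO vehicle. Bidirectional curve fitting against DMSO baseline.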

Chain of Hypoxia-inducible factor 1-alpha (Homo sapiens) (Q16665 whole entry, looked up): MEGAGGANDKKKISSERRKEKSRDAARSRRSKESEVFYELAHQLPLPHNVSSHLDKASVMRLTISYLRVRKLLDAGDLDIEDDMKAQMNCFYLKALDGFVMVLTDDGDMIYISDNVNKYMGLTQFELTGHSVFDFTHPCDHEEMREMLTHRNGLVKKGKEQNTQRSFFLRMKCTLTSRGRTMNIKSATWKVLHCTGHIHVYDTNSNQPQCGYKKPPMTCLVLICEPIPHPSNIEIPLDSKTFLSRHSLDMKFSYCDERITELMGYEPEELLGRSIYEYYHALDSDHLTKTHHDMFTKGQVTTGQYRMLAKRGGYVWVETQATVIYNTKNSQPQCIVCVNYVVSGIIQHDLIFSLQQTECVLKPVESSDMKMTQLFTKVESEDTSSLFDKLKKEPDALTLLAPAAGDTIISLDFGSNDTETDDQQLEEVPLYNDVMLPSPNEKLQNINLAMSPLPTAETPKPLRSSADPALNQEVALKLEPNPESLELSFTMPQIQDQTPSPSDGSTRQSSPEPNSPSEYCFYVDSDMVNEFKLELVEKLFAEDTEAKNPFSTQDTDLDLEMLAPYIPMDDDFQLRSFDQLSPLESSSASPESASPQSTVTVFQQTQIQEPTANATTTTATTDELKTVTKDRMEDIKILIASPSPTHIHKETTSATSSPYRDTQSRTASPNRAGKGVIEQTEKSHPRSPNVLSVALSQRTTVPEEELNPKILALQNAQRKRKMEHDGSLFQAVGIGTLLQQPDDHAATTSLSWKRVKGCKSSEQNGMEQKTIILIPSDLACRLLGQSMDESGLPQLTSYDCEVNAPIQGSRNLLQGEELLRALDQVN

As for `O=c1c(-c2ccc(O)cc2)coc2cc(O)ccc12`, the call in [1], in test [2], in [3], in test [4], in test [5] and in [6] was inactive. The outcome (in test [7]; in [8]; with HGF (gene 3082); in test [9]; in test [10]; in test [11]) was inactive. Also, the outcome in test [12], in [13], in test [14], in [15] and in test [16] was inactive.
The term AC50 denotes the concentration giving half of the maximal activity seen. On to `NC(=O)N1C(=O)C(C(=O)c2cc(Cl)cs2)c2cc(F)c(Cl)cc21` (stereo not drawn), for which the AC50 is 24.1 µM (active) in [1]; 16.6 µM (active) in test [2]; 19.5 µM (active) in test [3]; 34.1 µM (active) in test [4]; 72.3 µM (active) in [7]; 22.7 µM (active) in [17]. Also, the AC50 in test [8] is 20.7 µM (active); in test [9] it was 24.8 µM (active); in [10], 19.9 µM (active); in test [11], 16 µM (active); in [18] it was 31.7 µM (active); in [12], 30.9 µM (active). Besides, the AC50 in test [13] is 29.1 µM (active); in test [16], 21.2 µM (active). Further, the call (in test [5]; in [6]; with HGF (gene 3082)) was inactive.
Regarding `CN1CCC[C@H]1c1cccnc1`, the compound was called inactive in test [1], in test [2], in test [3], in test [4], in test [5] and in [6]. For the same compound, the compound was called inactive (in test [7]; in [8]; with HGF (gene 3082); in test [9]; in test [10]; in test [11]). In addition, the compound was called inactive in test [12], in test [13], in test [14] and in test [16].
In the case of `COC(=O)CCCCC(=O)OC`, the compound was classed as inactive in [1], in test [2], in test [3], in test [4], in [5] and in test [6]. The compound was called inactive (in test [7]; in test [17]; in [8]; with HGF (gene 3082); in [9]; in [10]). The call in [11], in test [12], in test [13], in test [15] and in [16] was inactive.
For `CCCCC(CC)COC(=O)CCCCC(=O)OCC(CC)CCCC` (stereo not drawn), the call in [1], in [2], in test [3], in test [4], in [5] and in [6] was inactive. Moreover, the compound was classed as inactive (in test [7]; in [17]; in test [8]; in the test with HGF (gene 3082); in test [9]; in test [10]). The outcome in [11], in test [12], in test [13], in [14], in test [15] and in test [16] was inactive.
Take `c1ccc2c(c1)ccc1ccccc12`: the compound was classed as inactive in [1], in [2], in test [3], in [4], in test [5] and in test [6]. Moreover, the outcome (in [7]; in test [17]; in test [8]; with HGF (gene 3082); in [9]; in test [10]) was inactive. Also, the call in test [11], in test [12], in test [13], in [15] and in test [16] was inactive.
For the compound `COCC(C)OCC(C)O` (stereo not drawn), the call in test [1], in [2], in test [3], in test [4], in test [5] and in [6] was inactive. For the same compound, the compound was called inactive (in test [7]; in test [17]; in test [8]; with HGF (gene 3082); in [9]; in test [10]). The compound was called inactive in test [11], in test [12], in [13] and in [16].
